# Results reported in PubChem BioAssay (Tox21).
# Several values for one entry are separate records, joined by “and”; a condition that tells them apart may be missing. Identical values can stand only once. Results filed as inconclusive are left out. Entries that show only a call come without a potency. More than one record can exist for a structure, and the calls need not agree. Activity calls are given as the source filed them. Calls come from the whole dose curve; as a rule, active = well fitted curve in the direction sought with a large enough effect in the repeat runs; inconclusive = weak or mixed curves; inactive = no such curve, though single readings can be large; an effect the other way counts as inactive or inconclusive.
# Legend:
# [1] = Caspase-3/7 induction in CHO-K1 cells by small molecules, qHTS cell viability counter screen (AID 1346979); note: nearly all actives have a fitted effect of over 35% in size; note: potency is the fitted concentration of half-maximal effect
# Summary of the method: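 CHO-K1 wt, 1,500 cells/well; 5hr pre-incubation 37C/5% CO2; compound pin transfer (DMSO); 16hr exposure; CellTiter-Fluor added, 1hr, fluorescence read.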
# [2] = Caspase-3/7 induction in CHO-K1 cells by small molecules, qHTS assay (AID 1346980); note: nearly all actives have a fitted effect of over 15% in size; note: potency is the fitted concentration of half-maximal effect
# Summary of the method: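 Wild-type cells were seeded at 1,500 per well and settled 5 hr at 37 C, 5% CO2, then exposed to DMSO-dissolved compounds for 17 hr. Caspase-Glo 3/7 reagent was added, and luminescence was read after 30min at room temperature.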
# [3] = Caspase-3/7 induction in HepG2 cells by small molecules, qHTS cell viability counter screen (AID 1346981); note: nearly all actives have a fitted effect of over 30% in size; note: potency is the fitted concentration of half-maximal effect
# Summary of the method: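 The parent HepG2 line is plated at 2,000 cells per well and rested 5 hr before compound pinning from DMSO stocks. Following a 16-hr treatment at 37 C, a fluorogenic live-cell substrate (CellTiter-Fluor) reports viability after 1 hr.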
# [4] = target: Nuclear receptor subfamily 1 group I member 2 (Homo sapiens) (UniProt O75469); experiment: Human pregnane X receptor (PXR) small molecule agonists, qHTS assay (AID 1346982); note: nearly all actives have a fitted effect of over 35% in size; note: potency is the fitted concentration of half-maximal effect
# Sequence of Nuclear receptor subfamily 1 group I member 2 (Homo sapiens) (O75469 whole entry, looked up): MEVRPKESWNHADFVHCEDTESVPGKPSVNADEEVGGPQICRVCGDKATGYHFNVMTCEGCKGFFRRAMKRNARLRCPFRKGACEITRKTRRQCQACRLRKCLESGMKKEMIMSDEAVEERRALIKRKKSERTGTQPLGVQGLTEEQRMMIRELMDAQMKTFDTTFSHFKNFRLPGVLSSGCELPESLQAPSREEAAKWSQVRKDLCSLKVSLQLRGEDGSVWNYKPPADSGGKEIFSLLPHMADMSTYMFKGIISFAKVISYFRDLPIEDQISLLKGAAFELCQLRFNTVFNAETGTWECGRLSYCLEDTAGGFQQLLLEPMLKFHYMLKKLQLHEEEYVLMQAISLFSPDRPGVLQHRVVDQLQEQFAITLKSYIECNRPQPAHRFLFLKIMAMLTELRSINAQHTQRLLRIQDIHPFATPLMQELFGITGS
# Summary of the method: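 After plating in 5% charcoal-stripped FBS and a 5 hr rest, PXR-Luc HepG2 cells received compounds in DMSO. Following 24 hr at 37 C, ONE-Glo was added and light output read.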
# [5] = target: Cytochrome P450 2D6 (Homo sapiens) (UniProt P10635); experiment: Cytochrome P450 Family 2 Subfamily D Member 6 (CYP2D6) small molecule antagonists: luciferase reporter qHTS assay (AID 1671196); note: nearly all actives have a fitted effect of over 50% in size; note: potency is the fitted concentration of half-maximal effect; for activity change, negative = inhibition: series mostly up to about 120 µM
# Sequence of Cytochrome P450 2D6 (Homo sapiens) (P10635 whole entry, looked up): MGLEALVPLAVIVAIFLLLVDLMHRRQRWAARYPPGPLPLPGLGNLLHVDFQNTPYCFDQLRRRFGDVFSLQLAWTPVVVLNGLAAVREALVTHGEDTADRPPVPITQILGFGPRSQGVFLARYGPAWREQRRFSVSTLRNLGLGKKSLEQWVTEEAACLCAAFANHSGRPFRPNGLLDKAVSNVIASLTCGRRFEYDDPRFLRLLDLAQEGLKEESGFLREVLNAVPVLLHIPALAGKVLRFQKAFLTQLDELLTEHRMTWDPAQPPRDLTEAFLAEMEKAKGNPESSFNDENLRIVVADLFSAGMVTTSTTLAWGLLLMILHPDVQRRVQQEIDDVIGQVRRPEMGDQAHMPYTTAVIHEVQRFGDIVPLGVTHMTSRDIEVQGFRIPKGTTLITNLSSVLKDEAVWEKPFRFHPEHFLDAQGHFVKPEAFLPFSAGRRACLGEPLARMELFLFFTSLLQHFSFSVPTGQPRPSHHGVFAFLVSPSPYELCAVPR
# Summary of the method: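 Quantitative HTS of Tox21 chemicals against CYP2D6 using a luminescent proluciferin substrate. After NADPH addition, 1 h room-temperature reaction; luminescence recorded 20 min post detection reagent.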
# [6] = target: Cytochrome P450 2C19 (Homo sapiens) (UniProt P33261); experiment: Cytochrome P450 Family 2 Subfamily C Member 19 (CYP2C19) small molecule antagonists: luciferase reporter qHTS assay (AID 1671197); note: nearly all actives have a fitted effect of over 65% in size; note: potency is the fitted concentration of half-maximal effect; for activity change, negative = inhibition: series mostly up to about 120 µM
# Sequence of Cytochrome P450 2C19 (Homo sapiens) (P33261 whole entry, looked up): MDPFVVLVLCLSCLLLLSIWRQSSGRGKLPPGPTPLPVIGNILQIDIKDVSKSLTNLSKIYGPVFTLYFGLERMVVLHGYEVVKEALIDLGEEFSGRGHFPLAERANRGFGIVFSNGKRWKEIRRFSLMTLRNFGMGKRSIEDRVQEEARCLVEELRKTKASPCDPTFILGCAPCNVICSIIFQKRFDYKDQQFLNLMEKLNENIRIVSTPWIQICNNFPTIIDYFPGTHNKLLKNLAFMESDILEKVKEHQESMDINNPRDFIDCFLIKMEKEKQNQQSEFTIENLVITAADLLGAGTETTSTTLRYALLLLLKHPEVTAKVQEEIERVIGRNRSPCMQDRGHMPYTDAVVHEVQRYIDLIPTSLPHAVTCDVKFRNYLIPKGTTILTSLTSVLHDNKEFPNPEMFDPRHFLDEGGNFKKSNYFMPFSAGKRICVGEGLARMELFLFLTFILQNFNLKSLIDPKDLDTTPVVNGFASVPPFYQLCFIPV
# Summary of the method: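 Light output is proportional to CYP2C19 activity: proluciferin substrate is converted to luciferin, then detected by a luciferin detection reagent that also stops the 1 h, 37C NADPH-driven reaction. Ketoconazole serves as positive control.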
# [7] = target: Cytochrome P450 2C9 (Homo sapiens) (UniProt P11712); experiment: Cytochrome P450 Family 2 Subfamily C Member 9 (CYP2C9) small molecule antagonists: luciferase reporter qHTS assay (AID 1671198); note: nearly all actives have a fitted effect of over 50% in size; note: potency is the fitted concentration of half-maximal effect; for activity change, negative = inhibition: series mostly up to about 120 µM
# Sequence of Cytochrome P450 2C9 (Homo sapiens) (P11712 whole entry, looked up): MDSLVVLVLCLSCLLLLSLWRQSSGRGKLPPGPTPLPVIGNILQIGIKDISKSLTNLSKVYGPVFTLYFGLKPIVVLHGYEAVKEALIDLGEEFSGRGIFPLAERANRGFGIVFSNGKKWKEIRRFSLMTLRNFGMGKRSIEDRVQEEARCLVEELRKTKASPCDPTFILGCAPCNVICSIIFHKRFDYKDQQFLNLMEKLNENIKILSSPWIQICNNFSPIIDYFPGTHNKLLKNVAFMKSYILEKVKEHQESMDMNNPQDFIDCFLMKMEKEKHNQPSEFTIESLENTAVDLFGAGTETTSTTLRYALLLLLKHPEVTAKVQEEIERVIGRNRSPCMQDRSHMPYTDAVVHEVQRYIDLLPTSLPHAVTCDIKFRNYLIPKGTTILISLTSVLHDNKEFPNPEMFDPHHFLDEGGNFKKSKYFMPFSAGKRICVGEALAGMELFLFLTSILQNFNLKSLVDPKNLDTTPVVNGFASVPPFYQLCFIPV
# Summary of the method: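 CYP2C9 activity was measured with a P450-Glo proluciferin substrate. Enzyme–substrate mix was held with compound for 10 min at room temperature, then NADPH regeneration solution was added for 1 h at 37C. Luciferin product was read as luminescence.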
# [8] = target: Cytochrome P450 1A2 (Homo sapiens) (UniProt P05177); experiment: Cytochrome P450 Family 1 Subfamily A Member 2 (CYP1A2) small molecule antagonists: luciferase reporter qHTS assay (AID 1671199); note: nearly all actives have a fitted effect of over 50% in size; note: potency is the fitted concentration of half-maximal effect; for activity change, negative = inhibition: series mostly up to about 120 µM
# Sequence of Cytochrome P450 1A2 (Homo sapiens) (P05177 whole entry, looked up): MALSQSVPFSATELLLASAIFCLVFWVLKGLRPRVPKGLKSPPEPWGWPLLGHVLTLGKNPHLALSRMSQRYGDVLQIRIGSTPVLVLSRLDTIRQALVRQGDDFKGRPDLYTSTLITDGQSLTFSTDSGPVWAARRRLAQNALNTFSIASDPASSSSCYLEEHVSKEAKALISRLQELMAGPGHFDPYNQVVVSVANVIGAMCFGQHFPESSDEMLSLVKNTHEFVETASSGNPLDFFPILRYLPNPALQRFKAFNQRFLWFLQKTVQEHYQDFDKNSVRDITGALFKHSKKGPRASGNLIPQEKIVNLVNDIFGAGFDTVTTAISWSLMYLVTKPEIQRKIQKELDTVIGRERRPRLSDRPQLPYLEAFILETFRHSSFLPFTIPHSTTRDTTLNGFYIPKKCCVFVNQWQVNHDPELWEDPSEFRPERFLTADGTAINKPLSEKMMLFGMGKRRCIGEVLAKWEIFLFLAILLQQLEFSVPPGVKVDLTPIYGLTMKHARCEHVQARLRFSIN
# Summary of the method: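 Quantitative high-throughput format using the P450-Glo CYP1A2 system. Reaction initiated by NADPH regeneration solution, 1 h at room temperature, then stopped with detection reagent; luminescence measured 20 min later.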
# [9] = target: Voltage-gated inwardly rectifying potassium channel KCNH2 (Homo sapiens) (UniProt Q12809); experiment: Human Ether-a-go-go-Related Gene (hERG) channel small molecule antagonists: fluorescence cell-based qHTS assay (AID 1671200); note: nearly all actives have a fitted effect of over 50% in size; note: potency is the fitted concentration of half-maximal effect;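 for activity change, negative = inhibition: hERG-expressing U2OS cells given a thallium stimulus after FluxOR II dye loading; series mostly up to about 77 µM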
# Sequence of Voltage-gated inwardly rectifying potassium channel KCNH2 (Homo sapiens) (Q12809 whole entry, looked up): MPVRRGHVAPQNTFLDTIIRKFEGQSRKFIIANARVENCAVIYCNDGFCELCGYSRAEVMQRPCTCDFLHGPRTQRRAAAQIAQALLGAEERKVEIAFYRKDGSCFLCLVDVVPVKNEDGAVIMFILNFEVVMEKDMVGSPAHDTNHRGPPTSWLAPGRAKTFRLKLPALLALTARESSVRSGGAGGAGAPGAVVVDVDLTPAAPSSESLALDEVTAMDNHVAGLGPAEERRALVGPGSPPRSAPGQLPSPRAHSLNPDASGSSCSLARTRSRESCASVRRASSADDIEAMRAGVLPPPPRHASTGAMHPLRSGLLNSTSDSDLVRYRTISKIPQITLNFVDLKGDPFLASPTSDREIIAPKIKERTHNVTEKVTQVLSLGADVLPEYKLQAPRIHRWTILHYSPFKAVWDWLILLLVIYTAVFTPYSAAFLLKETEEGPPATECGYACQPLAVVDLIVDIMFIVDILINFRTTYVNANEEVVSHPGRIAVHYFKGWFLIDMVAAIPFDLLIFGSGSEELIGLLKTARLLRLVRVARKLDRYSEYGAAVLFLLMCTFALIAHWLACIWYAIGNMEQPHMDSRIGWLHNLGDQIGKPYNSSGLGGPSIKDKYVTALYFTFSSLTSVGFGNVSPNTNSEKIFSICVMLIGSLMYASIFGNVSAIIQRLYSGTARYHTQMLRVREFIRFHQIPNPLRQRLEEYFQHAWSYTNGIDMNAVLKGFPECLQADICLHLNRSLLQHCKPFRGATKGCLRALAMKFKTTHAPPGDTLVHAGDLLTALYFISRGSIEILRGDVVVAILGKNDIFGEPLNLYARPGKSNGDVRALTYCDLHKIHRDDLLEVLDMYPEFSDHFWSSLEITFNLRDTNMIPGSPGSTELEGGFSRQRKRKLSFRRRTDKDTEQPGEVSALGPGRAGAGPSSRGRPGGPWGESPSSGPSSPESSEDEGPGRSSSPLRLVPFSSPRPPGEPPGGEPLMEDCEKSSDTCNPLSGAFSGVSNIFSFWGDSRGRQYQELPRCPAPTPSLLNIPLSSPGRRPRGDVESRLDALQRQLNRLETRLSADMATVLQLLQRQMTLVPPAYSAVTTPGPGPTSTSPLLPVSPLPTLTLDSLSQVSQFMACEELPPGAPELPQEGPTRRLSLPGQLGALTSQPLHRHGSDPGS
# Summary of the method: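 Read-out: thallium influx as a surrogate for potassium, tracked as fluorescence (480 nm ex/540 nm em) every second for 2 min after Stimulus Buffer addition in dye-loaded hERG-U2OS cells.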
# [10] = target: Cytochrome P450 3A4 (Homo sapiens) (UniProt P08684); experiment: Cytochrome P450 Family 3 Subfamily A Member 4 (CYP3A4) small molecule antagonists: luciferase reporter qHTS assay (AID 1671201); note: nearly all actives have a fitted effect of over 50% in size; note: potency is the fitted concentration of half-maximal effect; for activity change, negative = inhibition: series mostly up to about 120 µM
# Sequence of Cytochrome P450 3A4 (Homo sapiens) (P08684 whole entry, looked up): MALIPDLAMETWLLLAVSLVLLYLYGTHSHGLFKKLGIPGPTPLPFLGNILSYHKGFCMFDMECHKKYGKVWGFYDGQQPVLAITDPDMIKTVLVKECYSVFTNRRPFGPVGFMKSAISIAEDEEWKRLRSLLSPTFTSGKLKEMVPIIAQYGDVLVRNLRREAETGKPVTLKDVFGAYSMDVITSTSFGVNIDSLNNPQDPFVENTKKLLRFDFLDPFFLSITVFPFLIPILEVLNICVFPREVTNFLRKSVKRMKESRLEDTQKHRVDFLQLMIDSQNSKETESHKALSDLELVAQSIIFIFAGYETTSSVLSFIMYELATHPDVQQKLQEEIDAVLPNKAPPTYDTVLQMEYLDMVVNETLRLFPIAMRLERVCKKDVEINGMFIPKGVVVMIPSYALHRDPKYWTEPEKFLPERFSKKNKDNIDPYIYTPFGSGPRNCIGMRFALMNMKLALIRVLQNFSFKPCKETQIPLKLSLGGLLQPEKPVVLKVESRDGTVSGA
# Summary of the method: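 Luminescent readout (RLU) proportional to CYP3A4 activity, from luciferin generated off a proluciferin substrate. Enzyme–substrate mix plus compound 10 min at room temp, NADPH regeneration 1 h, detection reagent 20 min.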
# [11] = target: Nuclear receptor subfamily 1 group I member 2 (Rattus norvegicus) (UniProt Q9R1A7); experiment: Rat pregnane X receptor (rPXR) activation by small molecules, qHTS assay (AID 1346983); settings: rPXR luciferase reporter cells, One-Glo luminescence, 24 h; max activation: stronger effect = higher value; note: nearly all actives have a fitted effect of over 20% in size; note: potency is the fitted concentration of half-maximal effect
# Sequence of Nuclear receptor subfamily 1 group I member 2 (Rattus norvegicus) (Q9R1A7 whole entry, looked up): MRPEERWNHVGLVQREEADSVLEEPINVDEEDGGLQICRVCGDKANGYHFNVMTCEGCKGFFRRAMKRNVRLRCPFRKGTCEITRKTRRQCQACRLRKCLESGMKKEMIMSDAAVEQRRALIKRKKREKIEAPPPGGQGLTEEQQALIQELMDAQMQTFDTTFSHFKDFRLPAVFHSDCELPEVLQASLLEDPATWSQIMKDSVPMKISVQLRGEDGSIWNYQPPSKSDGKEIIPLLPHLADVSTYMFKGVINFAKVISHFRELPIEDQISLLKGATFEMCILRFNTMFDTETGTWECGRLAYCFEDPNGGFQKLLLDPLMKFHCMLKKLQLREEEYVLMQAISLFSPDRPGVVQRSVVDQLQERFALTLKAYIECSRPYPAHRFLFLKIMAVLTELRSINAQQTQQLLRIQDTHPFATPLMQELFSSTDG
# Summary of the method: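 Cell-based rPXR luciferase reporter assay, 2,000 cells per well, rested 5hr at 37 C before compound addition in DMSO, then 24 hr at 37 C. One-Glo reagent was added and luminescence read after 30 min at room temperature.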
# [12] = target: Nuclear receptor subfamily 1 group I member 2 (Homo sapiens) (UniProt O75469); experiment: CYP3A4 induction through human pregnane X receptor (PXR) by small molecules, qHTS assay (AID 1346984); note: nearly all actives have a fitted effect of over 40% in size
# Summary of the method: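 Human PXR activation is tracked via CYP3A4 promoter-luciferase in DPX-2 (HepG2) cells. Compounds treat cells for 24hr at 37C, and luminescence is read after One-Glo.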
Compound,Potency [1],Potency [2],Potency [3],Potency [4],Potency [5],Potency [6],Potency [7],Potency [8],Potency [9],Potency [10],max activation [11],Potency [12],Potency [11],caspase-3/7 activation [2],"activity change, negative = inhibition [9]"
Cc1ncc([N+](=O)[O-])n1CCO,inactive,inactive,inactive,inactive,inactive,inactive,inactive,inactive,inactive,inactive,,,,,
CCN(Cc1c(F)cccc1Cl)c1c([N+](=O)[O-])cc(C(F)(F)F)cc1[N+](=O)[O-],54.5 µM (active),inactive,inactive,8.63 µM (active),inactive,2.24 µM (active),7.96 µM (active),inactive,inactive,0.399 µM (active),,,,,
CC/C(=C(\c1ccccc1)c1ccc(OCCN(C)C)cc1)c1ccccc1,54.4 µM (active) [middle of 4 runs],24.5 µM (active) and inactive,61.1 µM (active) [middle of 4 runs],,,,,,,,-0.827% (inactive),,,,
C=C1CC[C@H](O)C/C1=C\C=C1/CCC[C@]2(C)[C@@H]([C@H](C)CCCC(C)C)CC[C@@H]12,48.1 µM (active),,inactive,17.1 µM (active),inactive,35.3 µM (active),25 µM (active),,inactive,,1.13% (inactive),inactive,,,
NS(=O)(=O)c1cc2c(cc1Cl)NCNS2(=O)=O,inactive,inactive,inactive,inactive,inactive,62.3 µM (active) and inactive,inactive,,inactive,inactive,,,,,
O=C1NC(=O)C(c2ccccc2)(c2ccccc2)N1,inactive,inactive,inactive,,,,,,inactive,,,,,,
Nc1ccc(O)c([N+](=O)[O-])c1,47.1 µM (active),inactive,61.1 µM (active),19.3 µM (active),,22.2 µM (active),25 µM (active),48.5 µM (active),inactive,,,,,,
COc1ccc(CN(CCN(C)C)c2ccccn2)cc1,inactive,inactive,inactive,inactive,,9.94 µM (active) and 32.8 µM (active) and 21.9 µM (active),inactive,inactive,21.7 µM (active) and 20.1 µM (active),inactive,,,,,
COc1ccc(C(Cl)=C(c2ccc(OC)cc2)c2ccc(OC)cc2)cc1,inactive,inactive,inactive,,inactive,7.93 µM (active) and 12.6 µM (active) and 4.36 µM (active),8.9 µM (active) and 7.96 µM (active) and 7.76 µM (active),inactive,inactive,inactive,,,,,
O=C1NS(=O)(=O)c2ccccc21,inactive,inactive,inactive,,,,,,inactive,,-1.81% (inactive),,,,
O=CC(=O)c1ccccc1,,inactive,inactive,inactive,12.6 µM (active),35.6 µM (active),inactive,35.6 µM (active),inactive,inactive,,,,,
CN1CCC[C@H]1c1cccnc1,inactive,inactive,inactive,inactive,35.3 µM (active) and inactive,inactive,,inactive,inactive,,,,,,
NC1CCCCC1,inactive,inactive,inactive,inactive,inactive,35.8 µM (active) and inactive,inactive,40.2 µM (active) and inactive,inactive,inactive,,,,,
C1CCC(C(CC2CCCCN2)C2CCCCC2)CC1 (stereo not given),,,29.8 µM (active),6.68 µM (active),1.1 µM (active),24.5 µM (active),inactive,inactive,,,-20.4% (inactive),inactive,,,
Cc1cccc(C)c1,inactive,inactive,inactive,inactive,inactive and 21.8 µM (active),68.6 µM (active) and inactive,inactive,inactive,inactive,inactive,,,,,
CC(=O)CC(c1ccccc1)c1c(O)c2ccccc2oc1=O (stereo not given),68.9 µM (active) and inactive,inactive,inactive,,,,,,inactive,,-3.82% (inactive),,,,
CC1(C)O[C@@H]2C[C@H]3[C@@H]4CCC5=CC(=O)C=C[C@]5(C)[C@@]4(F)[C@@H](O)C[C@]3(C)[C@]2(C(=O)CO)O1,inactive,inactive,inactive,,31.9 µM (active) and inactive,inactive,,inactive,inactive,,,,12.6 µM (active),,
COc1cccc(O)c1O,63.5 µM (active),inactive,,25.3 µM (active),,58.6 µM (active),inactive,,inactive,inactive,,,,,
Cc1ccc(S(=O)(=O)O)cc1,inactive,inactive,inactive,,,,,,inactive,,,,,,
Cc1cc(=O)oc2cc(O)ccc12,,inactive,inactive,inactive,inactive,inactive,inactive,31.7 µM (active) and 25.2 µM (active) and 17.4 µM (active),inactive,inactive,-6.81% (inactive),inactive,,,
OC[C@H]1O[C@H](O[C@]2(CCl)O[C@H](CCl)[C@@H](O)[C@@H]2O)[C@H](O)[C@@H](O)[C@H]1Cl,inactive,inactive,inactive,inactive,inactive,inactive,inactive,inactive,inactive,inactive,,,,,
Oc1ccccc1,inactive,inactive,inactive,,,,,,inactive,,,,,,
Nc1ccc2c(c1)CN1C(=O)c3ccccc3C1=N2,,,,0.073 µM (active),6.01 µM (active),3.01 µM (active),3.79 µM (active),0.499 µM (active),,,,,,-7.02% [at 19 µM] (inactive),0.308% [at 15.8 µM] (inactive)
CC1(C)S[C@@H]2[C@H](NC(=O)[C@H](N)c3ccccc3)C(=O)N2[C@H]1C(=O)O,inactive,inactive,inactive,inactive,44.5 µM (active) and inactive,inactive,,inactive,,inactive,,,,,
COc1ccc(OC(F)(F)F)cc1CN[C@H]1CCCN[C@H]1c1ccccc1,61.1 µM (active),inactive,,4.86 µM (active),,79.6 µM (active),,,,1.78 µM (active),,,,,
CN(C)CCOC(C)(c1ccccc1)c1ccccn1 (stereo not given),inactive,inactive,inactive,inactive,17.9 µM (active) and 20 µM (active) and 13.8 µM (active),40 µM (active) and inactive,inactive,inactive,inactive,inactive,,,,,
O=c1[nH]cc(F)c(=O)[nH]1,,inactive,inactive,31.8 µM (active) and 24.9 µM (active) and inactive,inactive and 34.7 µM (active),20.8 µM (active) and inactive,inactive,32.9 µM (active) and inactive,inactive,inactive,,,,,
